Several values for one entry are separate records, joined by “and”; a condition that tells them apart may be missing. Identical values can stand only once. The campaign covered roughly 16,000 compounds. About 4,000 (25%) were called active. Roughly 26% stayed inconclusive and do not appear here. Calls come from the whole dose curve; as a rule, active = well fitted curve in the direction sought with a large enough effect; inconclusive = small, poorly fitted or top-dose-only effect, or effect the other way; inactive = no such curve, though single readings can be large or run the other way. Not all results are given here.
Target: Cytochrome P450 2C9 (Homo sapiens) (UniProt P11712)
Experiment: Cytochrome panel assay with activity outcomes
Settings: recombinant CYP, pro-luciferin dealkylation, luminescence, p450-cyp2c9; series mostly up to 57.1 µM
% is set by controls: 0 for no effect and ±100 for the full control effect.

Cytochrome P450 2C9 (Homo sapiens), sequence (P11712 whole entry, looked up): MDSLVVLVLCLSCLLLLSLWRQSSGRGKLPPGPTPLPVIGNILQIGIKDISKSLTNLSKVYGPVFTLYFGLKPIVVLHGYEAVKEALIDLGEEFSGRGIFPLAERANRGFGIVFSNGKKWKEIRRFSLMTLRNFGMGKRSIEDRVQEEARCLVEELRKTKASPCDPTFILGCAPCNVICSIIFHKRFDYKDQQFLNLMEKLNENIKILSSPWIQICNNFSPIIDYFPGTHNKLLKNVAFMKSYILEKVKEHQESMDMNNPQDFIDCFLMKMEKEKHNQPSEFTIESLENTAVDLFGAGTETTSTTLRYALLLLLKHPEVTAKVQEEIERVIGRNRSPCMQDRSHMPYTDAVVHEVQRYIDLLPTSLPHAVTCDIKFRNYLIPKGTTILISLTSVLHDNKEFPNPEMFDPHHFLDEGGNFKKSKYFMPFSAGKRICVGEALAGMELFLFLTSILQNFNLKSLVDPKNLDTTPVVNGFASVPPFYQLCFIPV

activity, negative = inhibition, inactive:
CCCCc1ccc2nc(NC(=O)OC)[nH]c2c1 1.99% [at 25.6 µM]
O=C(Nc1ccc(Nc2ccc3c(c2)C(=O)c2ccccc2C3=O)c2c1C(=O)c1ccccc1C2=O)c1ccccc1 -2.6% [at 11.4 µM]
Cc1nc2cccc([N+](=O)[O-])c2n1CCCN(C)C -4.5% [at 11.4 µM]
CC(=O)OC[C@@H]1O[C@@H](O/N=C2/C[C@@H](O)[C@@H](O)[C@@H]3[C@@H]4C(=O)N(C5CCCCC5)C(=O)[C@H]4CC[C@H]23)[C@H](OC(C)=O)[C@H](OC(C)=O)[C@@H]1OC(C)=O 9.42% [at 11.4 µM]
CC1(C)CC(=O)C(C(c2cccc(O)c2O)C2C(=O)CC(C)(C)CC2=O)C(=O)C1 3.72% [at 11.4 µM]
O=C(O)c1ccccc1OP(=O)(O)O 4.63% [at 25.6 µM]
O=C(O)[C@@H]1CCCN1Cc1ccc2c(c1)OCO2 -5.38% [at 11.4 µM]
O=CN[C@@H](Cc1cnc[nH]1)C(=O)O -3.85% [at 11.4 µM]
CC(=O)NCCNc1ncnc2ccc(-c3ccoc3)cc12 6.33% [at 2.29 µM]
CCCC(C(=O)OCCN(CC)CC)(c1ccccc1)c1ccccc1 -47.9% [at 25.6 µM]
CNc1ccnc(-c2ccccc2CN(C)C)n1 0.444% [at 2.29 µM]
N[C@@H](Cc1ccnnc1)C(=O)O -15.4% [at 11.4 µM]
C/C(=N\NC(N)=S)c1ccc[nH]1 -7.98% [at 11.4 µM]
CCOC(=O)Oc1c(OC)cc(C(=O)O[C@H]2C[C@H]3CN4CCc5c([nH]c6cc(OC)ccc56)[C@@H]4C[C@H]3[C@@H](C(=O)OC)[C@@H]2OC)cc1OC -2.83% [at 25.6 µM]
Cc1cccc(CNc2cc(-c3ccccc3CN(C)C)ncn2)c1 -2.61% [at 2.29 µM]
Cc1ccc(N=Nc2ccc(N)cc2C)c(S(N)(=O)=O)c1 -8.16% [at 11.4 µM]
C[C@@H](C[C@H](N)C(=O)O)C(=O)O 0.375% [at 11.4 µM]
O=C1C[C@@H](O)[C@@H](O)[C@H]2[C@@H]3C(=O)N(Cc4ccc5c(c4)OCO5)C(=O)[C@@H]3CC[C@H]12 -7.97% [at 11.4 µM] and -24% [at 11.4 µM]
CN(C)Cc1ccccc1-c1cc(-n2ccnc2)ncn1 -14.3% [at 2.29 µM]

AC50, inactive:
CC(C)NC(=O)/C(=N\O)c1ccccc1
C[C@@]12CCC(=O)C=C1CC[C@@H]1[C@@H]2[C@H](O)C[C@]2(C)[C@@H]1CC[C@]2(O)C(=O)CO
COc1cccc(OC)c1OCCCN1CCOCC1
CO/N=C(\C(=O)N[C@@H]1C(=O)N2C(C(=O)O)=C(COC(C)=O)CS[C@@H]12)c1csc(N)n1
O=C(CCN1C(=O)C2C3C=CC(C3)C2C1=O)Nc1ccc2ncccc2c1 (stereo unspecified)
O=C(O)c1ccccc1C(=O)Nc1ccc(S(=O)(=O)Nc2nccs2)cc1
C[C@@]1(C(=O)O)NCCc2cc(O)c(O)cc21
O=C(c1ccco1)N1CCC2(CCCN(Cc3ccccc3)C2)CC1
O=C(NNC(=O)C1CCCCC1)c1cnccn1
CC[C@H](NC(C)C)[C@H](O)c1ccc(O)c(O)c1
CCCCCCCCOC1OC(CO)C(O)C(O)C1NC(C)=O (stereo unspecified)
O=C(c1csnn1)N1CCC2(CCN(Cc3nccs3)CC2)CC1
Cc1noc(C)c1C(=O)N1CCC[C@@]2(CCN(Cc3cc(C(F)(F)F)cc(C(F)(F)F)c3)C2)C1
Cc1ccc(C2C(C(=O)c3sc(C)nc3C)=C(O)C(=O)N2CCN2CCOCC2)o1 (stereo unspecified)
C=C1CC[C@H](O)C/C1=C/C=C1\CCC[C@]2(C)[C@H]1CC[C@H]2[C@@H](C)/C=C\[C@@H](C)C(C)C
COc1ccccc1CNCCCCCCNCCCCCCCCNCCCCCCNCc1ccccc1OC
COc1ccccc1CNCc1cccs1
Cc1ccc(-c2ccc(CCC(=O)O)o2)cc1
CC(C)NC(=O)N1CC2(CCN(C(=O)c3ccncc3)CC2)C1
Cc1ncc([N+](=O)[O-])n1CC(C)O (stereo unspecified)
Cc1ccccc1NC(=O)OCc1cn(-c2ccc(Cl)cc2)nn1
COC(=O)C1CC1C(NC(=O)[C@@H]1CCCN1)c1ccccc1 (stereo partly specified)
C[C@@H]1c2cccc(O)c2C(O)=C2C(=O)[C@@]3(O)C(O)=C(C(N)=O)C(=O)[C@@H](N(C)C)[C@@H]3[C@@H](O)[C@@H]21
CCNC(=O)NC1(C(=O)Nc2ccc3c(c2)OCCO3)CCCCC1
O=C1N=C(N2CCOCC2)S/C1=C/c1cccs1
CCOc1ccc(C(=O)Nc2ccc(Cl)cn2)cc1Cl
COC(=O)C1=C(C)Nc2ncnn2C1c1cccnc1 (stereo unspecified)
O=C(CSc1nc2ccccc2c(=O)n1Cc1ccccc1)NCc1ccco1
CCNc1ncc2nc(-c3ccccc3)c(=O)n(CCC#N)c2n1
Cc1ccc(NC(=O)C2CCN(S(C)(=O)=O)CC2)cc1
CCCCOc1cc(C[C@@H]2CNC(=O)N2)ccc1OC
COc1ccc(NC(=O)N2CCCC3(CCN(C(=O)c4cccc(F)c4)CC3)C2)cc1
O=C(O)CCC(=O)CCC(=O)c1ccccc1
CN(C)c1ncc2nc(-c3ccc(F)cc3)c(=O)n(Cc3cccs3)c2n1

AC50, active:
COC(=O)[C@@H]1CC[C@H](C)[C@@H](c2ccc(C)cc2)N1C(=O)c1ccc(/C=N\OC[C@@H](O)[C@H]2O[C@H]3OC(C)(C)O[C@H]3[C@@H]2O)cc1 2.51 µM
CO/N=C\c1ccc(C(=O)N2[C@H](c3ccc(C)cc3)[C@@H](C)CC[C@H]2C(=O)OC)cc1 2.51 µM
NS(=O)(=O)c1ccc(NS(=O)(=O)c2ccc(NC(=O)c3ccc(-c4ccccc4)cc3)cc2)cc1 0.2 µM
Clc1ccc(-c2nnc(-c3ccccc3)c(N3CCSCC3)n2)cc1 14.1 µM
Cc1ccc(OCC(=O)Nc2ccc(S(=O)(=O)Nc3onc(C)c3C)cc2)cc1 17.8 µM
C=CCNC(=O)/C(=C\C=C\c1ccccc1)NC(=O)c1ccc(OCCCC)cc1 12.6 µM
Cc1sc2ncn(CC(=O)NCCCC(=O)N3CCN(c4ncccn4)CC3)c(=O)c2c1C 11.2 µM
Cc1ccc(S(=O)(=O)CC#CCOC(=O)c2ccc([N+](=O)[O-])cc2)cc1 5.62 µM
Cc1ccc(C(=O)CNc2nc3c(c(=O)[nH]c(=O)n3C)n2Cc2ccccc2)cc1 0.891 µM
COc1ccc2[nH]cc(CCNc3ncncc3-c3ccc(N(C)C)cc3)c2c1 0.501 µM
O=C(CN(Cc1ccco1)C(=O)c1cccc(Cl)c1)Nc1c(Cl)cc(Cl)cc1Cl 11.2 µM
O=[N+]([O-])c1ccc(S(=O)(=O)Cc2ccccc2)c2nonc12 0.316 µM
O=C(CC1C(=O)N(c2ccc(Cl)cc2)C(=S)N1CCc1ccncc1)Nc1ccc(F)cc1 (stereo unspecified) 0.0631 µM
O=C(CSc1nnc(-c2ccncc2)n1Cc1ccccc1)Nc1nccs1 10 µM
Cc1cc(NC(=O)CSc2nnc(-c3ccccc3)n2Cc2ccco2)no1 10 µM
Cc1ccccc1C(=O)Nc1cccc(NC(=S)NC(=O)c2cccs2)c1 3.55 µM
Cc1nc2c(C(=O)NCc3ccc4c(c3)OCO4)c[nH]n2c(=O)c1Cc1ccccc1F 0.501 µM
CCOC(=O)C1=C(C)N=C2c3ccccc3C(=O)C2C1c1ccc(C)cc1 (stereo unspecified) 0.891 µM
Cc1cc(N2CCOCC2)nc(SCc2ccc(Cl)cc2Cl)n1 7.94 µM
COCCNC(=O)CSc1nc2cc(OC)c(OC)cc2c(=O)n1Cc1ccco1 2.24 µM
CC1Cc2ccccc2N1C(=O)Cn1c(=O)cc(O)c2ccccc21 (stereo unspecified) 14.1 µM
O=C(NC(=S)Nc1ccc2c(c1)OCO2)c1ccccc1 3.98 µM
CCCCOC(=O)NS(=O)(=O)c1sc(CC(C)C)cc1-c1ccc(Cn2c(CC)nc3c(C)cc(C)nc32)cc1 12.6 µM
COc1ccc(-c2nc3cnc(N4CCNCC4)nc3n(CCc3ccccc3)c2=O)cc1 3.98 µM
COc1cc(O)oc1C=Nc1ccc(Cl)cc1 22.4 µM
CC(=O)N1CCc2cc(Br)cc(S(=O)(=O)N3CCN(C(=O)c4ccco4)CC3)c21 5.01 µM
Cc1cc(NC(=O)COc2ccc(Cl)cc2Cl)n(-c2ccccc2)n1 2.51 µM
O=C(COc1ccccc1Cl)Nc1cc(Cl)ccc1Oc1ccccc1 2.51 µM

— PubChem BioAssay AID1851 (National Center for Advancing Translational Sciences (NCATS), 2009)
